This is an account of results in PubChem BioAssay (Tox21).

Assay [1] in a line: qHTS assay to identify small molecule agonists of the androgen receptor (AR) signaling pathway in the presence of an antagonist - cell viability counter screen (AID 1259379). Also: nearly all actives have a fitted effect of over 25% in size. Also: potency is read from the fitted curve at half-maximal effect. The procedure, abridged:
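Cytotoxicity is assessed by CellTiter-Fluor in MDA-kb2 cells carrying an MMTV-driven luciferase reporter. Cells receive 3.0uM nilutamide plus compounds at 15 concentrations and incubate 16 hr at 37C without CO2 before fluorescence reading.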

The target of assay [2] is Androgen receptor (Homo sapiens) (UniProt P10275). As to the kind of experiment: qHTS assay to identify small molecule agonists of the androgen receptor (AR) signaling pathway in the presence of an antagonist (AID 1259381; calls by dose curve; also: nearly all actives have a fitted effect of over 15% in size). The gist of the method:
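Agonist-mode confirmation screen: human MDA-kb2 cells stably expressing luciferase under an MMTV promoter bearing AR and GR response elements, co-treated with 3.0uM nilutamide (final). Luminescence measured after 16hr compound incubation.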

Assay [3] can be described thus: qHTS assay to identify small molecule agonists of the estrogen receptor alpha (ER-alpha) signaling pathway in the presence of an antagonist - cell viability counter screen (AID 1259386).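 Also: cells exposed to compounds for 22 h at 37 °C before the viability read; nearly all actives have a fitted effect of over 30% in size.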 Also: potency is read from the fitted curve at half-maximal effect. The procedure, abridged:
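Cytotoxicity was measured in parallel with the ERE-luciferase agonist screen, in the same wells. The cells were VM7Luc4E2, which endogenously express ER-alpha, and treatment was with compounds plus 10.0nM ICI-182,780 for 22hr.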

Assay [4] concerns the target Progesterone receptor (Homo sapiens) (UniProt P06401). Put plainly: qHTS assay to identify small molecule agonists of the progesterone receptor (PR) signaling pathway (AID 1346784; calls by dose curve; also: nearly all actives have a fitted effect of over 30% in size). The procedure, abridged: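 Cells (PR-UAS-bla HEK 293T, GripTite) were plated in assay medium containing 2% charcoal-stripped FBS and incubated 6 hr. Test compounds in DMSO were added for 16 hr at 37C. FRET substrate was then loaded for 2 hr at room temperature before fluorescence reading.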

Assay [5] in a line: qHTS assay to identify small molecule antagonists of the TGF-beta/Smad signaling pathway - cell viability counter screen (AID 1346824). Also: nearly all actives have a fitted effect of over 50% in size. The gist of the method:
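SBE-bla HEK 293T cells were plated overnight at 37 C, then given compounds in DMSO plus TGF-beta1 (added as 0.25 ng/mL solution) for 5 hr. After the bla read, CellTiter-Glo was added to the same wells and luminescence read after 30 min at room temperature.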

Assay [6] in a line: qHTS assay to identify small molecule agonists of the TGF-beta/Smad signaling pathway - cell viability counter screen (AID 1346829). Also: top concentration of the series differs between compounds; nearly all actives have a fitted effect of over 45% in size. The procedure, abridged:
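Cytotoxicity counter screen: CellTiter-Glo luminescence (30 min, room temperature) measured in the SBE-bla HEK 293T reporter wells after 5 hr compound treatment at 37 C and the 2 hr substrate step.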

Assay [7] in a line: qHTS assay to identify small molecule agonists of the TGF-beta/Smad signaling pathway (AID 1346859; active = well fitted activation curve with a large enough effect in the signal ratio in the repeat runs, not every such curve was filed as active; the % refers to the signal ratio; also: series mostly up to about 77 µM). The procedure, abridged:
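Reporter line: HEK 293T with stably integrated SBE-controlled beta-lactamase. Compound exposure lasts 5 hr at 37 C and 5% CO2; substrate loading follows for 2 hr at room temperature, with emission read at 460 and 530 nm.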

Assay [8] concerns the target Thyrotropin-releasing hormone receptor (Homo sapiens) (UniProt P34981). Put plainly: qHTS assay to identify small molecule antagonists of the thyrotropin-releasing hormone receptor (TRHR) signaling pathway (AID 1346877; active = well fitted inhibition curve with a large enough effect in the repeat runs, not every such curve was filed as active; also: series mostly up to about 51 µM). The procedure, abridged: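 Antagonism is measured as suppression of the calcium response to 1 nM TRH in TRHR-HEK293 cells that have been dye-loaded for 2 h at 37 °C after overnight plating. Each compound is tested at 15 concentrations in triplicate.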

The target is the same in assay [9]. Put plainly: qHTS assay to identify small molecule agonists of the thyrotropin-releasing hormone receptor (TRHR) signaling pathway (AID 1346891; calls by dose curve;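 also: HEK293 cells expressing TRHR with calcium dye readout; series mostly up to about 58 µM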). The gist of the method: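 Cells: TRHR-Hek293, seeded and incubated 18 h. Dye loading: 2 h at 37 °C. Compound added from DMSO stock by pin tool. Read-out: kinetic calcium fluorescence over 3 min.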
Assay [10] can be described thus: Human pregnane X receptor (PXR) small molecule agonists, qHTS cell viability counter screen (AID 1346977). Also: nearly all actives have a fitted effect of over 50% in size. Also: potency is read from the fitted curve at half-maximal effect. The gist of the method: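 Cytotoxicity counter screen run in the same wells as the PXR luciferase assay, using PXR-Luc HepG2 cells in charcoal-stripped serum medium. Viability: CellTiter-Fluor fluorescence after 24hr compound treatment.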
Assay [11] is described as follows: Caspase-3/7 induction in HepG2 cells by small molecules, qHTS assay (AID 1346978). Also: nearly all actives have a fitted effect of over 15% in size. The gist of the method: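 Wild-type HepG2 cells (2,000/well) were settled 5 h at 37 C, 5% CO2, then exposed to compounds in DMSO for 17 h. Caspase-3/7 activity was read by luminescence 30 min after adding Caspase-Glo 3/7 reagent at room temperature.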
The nature of assay [12]: Caspase-3/7 induction in CHO-K1 cells by small molecules, qHTS cell viability counter screen (AID 1346979). Also: nearly all actives have a fitted effect of over 35% in size. Also: potency is read from the fitted curve at half-maximal effect. The procedure, abridged: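 Cytotoxicity counter screen run in parallel with the caspase-3/7 assay: CHO-K1 cells, 16hr compound treatment at 37C, then CellTiter-Fluor for 1hr before fluorescence reading.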
Assay [13] can be described thus: qHTS assay to identify small molecule antagonists of the estrogen receptor beta (ER-beta) signaling pathway - cell viability counter screen (AID 1259382).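 Also: HEK293T cells carrying ER-beta-UAS-bla reporter stimulated with estradiol; series mostly up to about 92 µM; nearly all actives have a fitted effect of over 55% in size.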 The gist of the method: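 Cytotoxicity counter screen multiplexed with the beta-lactamase antagonist assay: GripTite HEK293T ER-beta-bla cells were treated 16 hr with test chemicals in the presence of 1nM 17-beta-estradiol, and viability was measured by CellTiter-Glo.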

In assay [14] the target is Estrogen receptor (Homo sapiens) (UniProt P03372). Put plainly: qHTS assay to identify small molecule agonists of the estrogen receptor alpha (ER-alpha) signaling pathway in the presence of an antagonist (AID 1259383; calls by dose curve; also: top concentration of the series differs between compounds; nearly all actives have a fitted effect of over 15% in size). The gist of the method: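 Agonist-mode confirmation in the presence of the ER antagonist ICI-182,780 at 10.0nM final. Breast-derived VM7Luc4E2 reporter cells were exposed to compounds for 22hr, and ERE-driven luciferase was quantified by luminescence.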
Chain of Estrogen receptor (Homo sapiens) (P03372 whole entry, looked up): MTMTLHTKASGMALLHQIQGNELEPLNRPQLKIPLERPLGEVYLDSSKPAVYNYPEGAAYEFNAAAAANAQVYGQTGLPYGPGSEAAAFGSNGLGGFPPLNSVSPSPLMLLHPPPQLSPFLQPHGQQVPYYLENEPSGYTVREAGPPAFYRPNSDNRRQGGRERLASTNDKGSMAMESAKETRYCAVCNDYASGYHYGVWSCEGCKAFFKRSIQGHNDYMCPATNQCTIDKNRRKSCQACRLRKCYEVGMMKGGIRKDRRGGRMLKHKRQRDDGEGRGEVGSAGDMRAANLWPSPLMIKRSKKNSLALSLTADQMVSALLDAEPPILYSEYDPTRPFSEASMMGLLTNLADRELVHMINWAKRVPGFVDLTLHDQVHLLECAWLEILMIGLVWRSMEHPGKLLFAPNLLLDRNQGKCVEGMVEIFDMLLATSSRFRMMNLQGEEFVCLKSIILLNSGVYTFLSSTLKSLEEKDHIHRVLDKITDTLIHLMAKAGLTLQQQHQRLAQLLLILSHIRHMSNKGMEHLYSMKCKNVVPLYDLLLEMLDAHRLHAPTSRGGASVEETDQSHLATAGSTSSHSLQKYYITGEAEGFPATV

The nature of assay [15]: qHTS assay to identify small molecule agonists or antagonists of the thyroid stimulating hormone receptor (TSHR) signaling pathway - wild type cell line counter screen (AID 1259384; calls by dose curve). The procedure, abridged: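 Wild-type HEK293 cells were plated 18 h at 37 C/5% CO2, pin-dosed with compound plus Ro20-1724 medium, held 30 min at room temperature, then given cAMP-d2 and anti-cAMP-cryptate; fluorescence was read after 1 h. Fifteen concentrations, triplicate.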

Assay [16] has as its target Thyrotropin receptor (Homo sapiens) (UniProt P16473). As to the kind of experiment: qHTS assay to identify small molecule antagonists of the thyroid stimulating hormone receptor (TSHR) signaling pathway (AID 1259385; calls by dose curve; also: nearly all actives have a fitted effect of over 20% in size). The gist of the method: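 TSHR-HEK293 cells were plated and held 18 h at 37C/5% CO2, then given compound plus Ro20-1724 and stimulated with TSH at 1.5 ng/mL final. After 30 min at room temperature, cAMP was detected with cAMP-d2/anti-cAMP-cryptate (1 h) by fluorescence.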

A short description of assay [17]: qHTS assay to identify small molecule antagonists of the progesterone receptor (PR) signaling pathway - cell viability counter screen (AID 1346798). Also: nearly all actives have a fitted effect of over 50% in size. Also: potency is read from the fitted curve at half-maximal effect. The gist of the method:
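Counter screen for cytotoxicity: viability of PR-UAS-bla HEK293T cells was measured with CellTiter-Glo luminescence following 16 hr compound exposure in the presence of R5020.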

A short description of assay [18]: qHTS assay to identify small molecule agonists of the progesterone receptor (PR) signaling pathway - cell viability counter screen (AID 1346799; calls by dose curve; also: nearly all actives have a fitted effect of over 45% in size; also: potency is read from the fitted curve at half-maximal effect). The procedure, abridged: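 Cells (PR-UAS-bla HEK293T) are plated at 3,000/well in 2% charcoal-stripped FBS medium, rested 6 hr, dosed and incubated 16 hr at 37C. CellTiter-Glo is then added and luminescence measured after 30 min at room temperature.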

A short description of assay [19]: qHTS assay to identify small molecule agonists of the estrogen receptor beta (ER-beta) signaling pathway - cell viability counter screen (AID 1259380). Also: potency is read from the fitted curve at half-maximal effect; nearly all actives have a fitted effect of over 30% in size. The gist of the method: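 Cytotoxicity is measured in parallel with the reporter screen: after 16 hr compound exposure at 37C and a 2 hr LiveBLAzer step, CellTiter-Glo is added to the same ER-beta-UAS-bla HEK293T wells and luminescence read after 30 min.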

A number with no mark means an inactive call. Results filed as inconclusive are left out. Active and inactive are the calls of the source. Unless noted, calls follow the shape of the dose curve; as a rule, active = well fitted curve in the direction sought with a large enough effect in the repeat runs; inconclusive = weak or mixed curves; inactive = no such curve, though single readings can be large; an effect the other way counts as inactive or inconclusive.

Chain of Androgen receptor (Homo sapiens) (P10275 whole entry, looked up): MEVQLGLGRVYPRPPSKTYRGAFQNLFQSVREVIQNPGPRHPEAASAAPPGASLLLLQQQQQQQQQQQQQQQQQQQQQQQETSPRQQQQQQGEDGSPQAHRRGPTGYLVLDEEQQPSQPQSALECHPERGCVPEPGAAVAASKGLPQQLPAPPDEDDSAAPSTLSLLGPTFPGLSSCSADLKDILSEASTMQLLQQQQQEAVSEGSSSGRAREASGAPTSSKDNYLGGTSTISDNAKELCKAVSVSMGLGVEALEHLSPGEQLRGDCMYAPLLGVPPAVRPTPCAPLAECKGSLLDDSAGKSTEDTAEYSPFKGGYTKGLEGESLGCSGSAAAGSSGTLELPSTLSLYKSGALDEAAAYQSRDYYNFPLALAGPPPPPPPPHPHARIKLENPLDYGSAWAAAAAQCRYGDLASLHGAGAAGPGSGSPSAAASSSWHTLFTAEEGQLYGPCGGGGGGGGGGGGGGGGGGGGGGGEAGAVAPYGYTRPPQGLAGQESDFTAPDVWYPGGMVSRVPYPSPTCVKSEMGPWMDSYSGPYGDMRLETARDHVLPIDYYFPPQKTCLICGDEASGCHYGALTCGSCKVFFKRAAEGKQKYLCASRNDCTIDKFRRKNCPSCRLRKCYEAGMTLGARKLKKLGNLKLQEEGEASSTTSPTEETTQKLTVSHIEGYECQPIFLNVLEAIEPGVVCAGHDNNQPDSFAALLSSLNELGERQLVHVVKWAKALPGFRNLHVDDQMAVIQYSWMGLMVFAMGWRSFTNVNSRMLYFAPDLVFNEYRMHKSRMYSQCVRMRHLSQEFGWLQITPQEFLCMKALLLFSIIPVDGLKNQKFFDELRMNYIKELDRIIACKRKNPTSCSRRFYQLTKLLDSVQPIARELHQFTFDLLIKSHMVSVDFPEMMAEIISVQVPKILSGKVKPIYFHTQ
Chain of Thyrotropin receptor (Homo sapiens) (P16473 whole entry, looked up): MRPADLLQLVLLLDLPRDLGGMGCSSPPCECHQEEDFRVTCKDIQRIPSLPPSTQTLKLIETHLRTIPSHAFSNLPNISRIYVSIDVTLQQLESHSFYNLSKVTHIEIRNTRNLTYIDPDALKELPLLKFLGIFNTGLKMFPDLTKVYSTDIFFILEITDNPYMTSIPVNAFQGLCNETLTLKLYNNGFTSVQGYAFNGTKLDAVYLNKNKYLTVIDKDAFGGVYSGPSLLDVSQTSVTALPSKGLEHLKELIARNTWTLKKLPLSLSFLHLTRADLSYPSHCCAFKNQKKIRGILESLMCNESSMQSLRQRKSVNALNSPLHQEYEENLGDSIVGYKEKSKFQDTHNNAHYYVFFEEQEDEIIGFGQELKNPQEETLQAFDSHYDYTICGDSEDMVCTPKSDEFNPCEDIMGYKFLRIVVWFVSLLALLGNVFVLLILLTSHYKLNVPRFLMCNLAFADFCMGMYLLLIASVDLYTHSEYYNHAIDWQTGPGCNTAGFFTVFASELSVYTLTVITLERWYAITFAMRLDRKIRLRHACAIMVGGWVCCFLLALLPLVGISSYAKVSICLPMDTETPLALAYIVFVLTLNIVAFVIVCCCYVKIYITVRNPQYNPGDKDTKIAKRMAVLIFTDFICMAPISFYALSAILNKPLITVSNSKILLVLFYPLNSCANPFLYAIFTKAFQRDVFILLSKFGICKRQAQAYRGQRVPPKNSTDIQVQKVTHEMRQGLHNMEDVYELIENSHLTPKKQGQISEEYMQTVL
Chain of Progesterone receptor (Homo sapiens) (P06401 whole entry, looked up): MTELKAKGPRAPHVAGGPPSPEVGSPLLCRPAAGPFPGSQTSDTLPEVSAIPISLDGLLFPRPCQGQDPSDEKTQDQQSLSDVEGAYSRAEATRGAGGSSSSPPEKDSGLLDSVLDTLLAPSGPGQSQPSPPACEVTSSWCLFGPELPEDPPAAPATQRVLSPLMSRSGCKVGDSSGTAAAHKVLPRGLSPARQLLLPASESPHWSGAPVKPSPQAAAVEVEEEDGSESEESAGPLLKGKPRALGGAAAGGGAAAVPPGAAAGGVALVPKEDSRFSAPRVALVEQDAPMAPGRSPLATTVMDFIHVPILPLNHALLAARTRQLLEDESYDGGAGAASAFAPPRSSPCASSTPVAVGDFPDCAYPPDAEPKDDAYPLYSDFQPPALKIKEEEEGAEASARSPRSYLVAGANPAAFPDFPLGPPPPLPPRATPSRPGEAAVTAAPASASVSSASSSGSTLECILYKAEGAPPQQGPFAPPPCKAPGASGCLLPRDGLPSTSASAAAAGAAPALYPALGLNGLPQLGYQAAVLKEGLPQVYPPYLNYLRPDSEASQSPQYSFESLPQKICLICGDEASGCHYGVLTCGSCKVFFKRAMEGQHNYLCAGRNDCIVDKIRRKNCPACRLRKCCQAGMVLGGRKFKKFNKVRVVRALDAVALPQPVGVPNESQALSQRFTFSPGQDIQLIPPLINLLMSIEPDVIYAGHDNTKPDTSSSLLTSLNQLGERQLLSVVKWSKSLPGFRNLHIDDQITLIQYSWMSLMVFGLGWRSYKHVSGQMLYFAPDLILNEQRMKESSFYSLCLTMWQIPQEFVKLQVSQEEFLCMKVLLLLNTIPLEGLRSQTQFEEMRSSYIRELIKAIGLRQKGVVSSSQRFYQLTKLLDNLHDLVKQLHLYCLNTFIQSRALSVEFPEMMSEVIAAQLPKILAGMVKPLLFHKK
Chain of Thyrotropin-releasing hormone receptor (Homo sapiens) (P34981 whole entry, looked up): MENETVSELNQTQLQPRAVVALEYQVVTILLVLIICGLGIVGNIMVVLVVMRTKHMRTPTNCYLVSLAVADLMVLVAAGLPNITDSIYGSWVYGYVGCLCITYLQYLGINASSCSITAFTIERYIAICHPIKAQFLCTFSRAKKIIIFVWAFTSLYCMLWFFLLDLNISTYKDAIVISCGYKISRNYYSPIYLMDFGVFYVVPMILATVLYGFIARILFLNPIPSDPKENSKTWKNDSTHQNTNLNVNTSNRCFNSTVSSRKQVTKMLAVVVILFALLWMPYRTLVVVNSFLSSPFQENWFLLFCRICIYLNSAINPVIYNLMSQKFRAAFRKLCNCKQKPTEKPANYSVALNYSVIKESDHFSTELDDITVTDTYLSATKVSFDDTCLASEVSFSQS

For `Nc1ccc(Cl)c([N+](=O)[O-])c1`, the Potency entry in assay [1], in assay [2], in assay [3], in [5], in assay [6] and in assay [8] was “inactive” in each case. The Potency entry in assay [9], in assay [10] and in assay [11] was “inactive” each time. Further, the outcome in assay [4] and in [7] was inactive. For the same compound, in assay [12], the Potency is 54.5 µM (active).

With `C1=CCCC1`, the Potency result in assay [1], in assay [2], in assay [13], in assay [14], in [15] and in assay [16] was “inactive” in each case. For the same compound, the Potency entry in assay [3], in assay [17], in assay [18], in assay [5], in [6] and in assay [8] was “inactive” in each case. Further, the Potency entry in assay [9], in assay [10], in [11] and in assay [12] was “inactive” each time. Moreover, the compound was called inactive in [7].

Take `c1ccc(-c2ccc(C(c3ccccc3)n3ccnc3)cc2)cc1` (configuration not stated): the Potency entry in assay [1], in assay [14], in assay [15], in assay [3], in assay [5] and in assay [6] was “inactive” throughout. Moreover, the Potency entry in assay [11] is “inactive”. Besides, the Potency in assay [19] was 29.8 µM (active); in assay [17] it was 9.44 µM (active); in assay [18] it was 16.8 µM (active); in [12], 18.8 µM (active). Besides, in assay [7], the compound was classed as inactive.

As for `CCCC(=O)c1cc(O)c(O)cc1O`, the Potency in assay [1] was 54.5 µM (active); in assay [3], 30.6 µM (active); in assay [10], 44.7 µM (active); in assay [12] it was 51.4 µM (active). The Potency result in [2], in assay [13], in assay [14], in [5], in assay [6] and in assay [8] was “inactive” throughout. For the same compound, the Potency entry in assay [9] and in assay [11] was “inactive” throughout.

`O=C(Nc1ccc([N+](=O)[O-])cc1)Nc1ccc([N+](=O)[O-])cc1` (tested in a mixture with another compound): the Potency result in [1], in assay [15], in assay [16], in assay [3], in [18] and in assay [5] was “inactive” throughout. Further, the Potency entry in assay [6], in [8], in [9], in assay [10] and in assay [11] was “inactive” throughout. The Potency in [19] is 0.596 µM (active); in [17], 1.19 µM (active). Moreover, the compound was classed as inactive in assay [4] and in assay [7].

On to `Oc1ccc(Cl)cc1C1CCCC1`, for which the Potency result in assay [1], in [13], in assay [15], in assay [16], in [3] and in assay [17] was “inactive” in each case. Further, the Potency entry in assay [18], in assay [5], in assay [6], in assay [8], in [9] and in assay [10] was “inactive” in each case. The compound was classed as inactive in assay [4] and in assay [7].

For `CC(C)(C)c1ccc(OC2CCCCC2O)cc1` (configuration not stated), the Potency result in assay [1], in assay [2], in assay [14], in [15], in assay [16] and in [17] was “inactive” throughout. Besides, the Potency entry in assay [18], in assay [5], in assay [6], in [8] and in assay [10] was “inactive” in each case. The compound was called inactive in [4] and in [7]. Also, in assay [12], the Potency is 61.1 µM (active).

Take `CCCCCCCCCCCC(=O)Cl`: the Potency result in assay [1], in [14], in assay [15], in assay [16], in [3] and in [17] was “inactive” each time. In addition, the Potency entry in assay [5], in assay [6], in assay [8], in assay [9], in [10] and in assay [11] was “inactive” throughout. For the same compound, in assay [12], the Potency result is “inactive”. The Potency in assay [19] is 34.4 µM (active). Also, the compound was classed as inactive in assay [4] and in assay [7].
